From PubChem BioAssay AID493170 (National Center for Advancing Translational Sciences (NCATS), 2011)
Records with an inconclusive call do not appear. A call without a number means that no potency is given here. Active and inactive are the calls of the source. The call rests on the fitted dose curve; in most records, active means well fitted inhibition curve with a large enough effect; inconclusive means small, poorly fitted or top-dose-only effect, or effect the other way; inactive means flat fitted curve, though single readings scatter.

target: Ubiquitin carboxyl-terminal hydrolase 2 (Homo sapiens) (UniProt O75604); assay: Ub-rhodamine 110 based assay for inhibitors Ubiquitin-specific Protease USP2a; conditions: USP2a Ub-rhodamine110 cleavage, fluorescence; series mostly up to 38.3 µM; further: nearly all actives have a fitted effect of over 50% in size
Sequence (O75604 whole entry, looked up): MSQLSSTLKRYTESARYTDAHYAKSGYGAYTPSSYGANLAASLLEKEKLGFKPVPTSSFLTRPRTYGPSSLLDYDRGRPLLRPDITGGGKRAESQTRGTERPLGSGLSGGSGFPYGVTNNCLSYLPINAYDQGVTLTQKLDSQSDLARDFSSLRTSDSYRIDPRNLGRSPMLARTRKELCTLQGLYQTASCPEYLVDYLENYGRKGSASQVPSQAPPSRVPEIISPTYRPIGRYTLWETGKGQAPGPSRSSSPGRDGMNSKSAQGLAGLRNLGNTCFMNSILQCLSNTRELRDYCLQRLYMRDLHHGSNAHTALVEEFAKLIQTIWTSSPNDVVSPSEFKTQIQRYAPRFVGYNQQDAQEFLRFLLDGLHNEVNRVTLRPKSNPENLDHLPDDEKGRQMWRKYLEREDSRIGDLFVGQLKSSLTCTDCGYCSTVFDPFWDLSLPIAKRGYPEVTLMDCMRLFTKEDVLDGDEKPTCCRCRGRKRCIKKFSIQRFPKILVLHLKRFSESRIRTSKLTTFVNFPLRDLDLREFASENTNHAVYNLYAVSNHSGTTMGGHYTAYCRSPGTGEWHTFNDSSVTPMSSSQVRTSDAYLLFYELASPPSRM
How it was run: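 5 nM USP2a preincubated with compounds for 30 min at RT in 20 mM Tris-HCl pH 8.0, 2 mM CaCl2, 2 mM beta-mercaptoethanol, 0.05% CHAPS. Cleavage of 150 nM Ub-rhodamine 110 read kinetically (Ex 485/Em 531) for 7 min.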
Potency means the concentration at half of the fitted maximal effect.

SMILES | Potency
O=C(CSc1nc2ccccc2[nH]1)Nc1ccc2c(c1)OCCO2 | inactive
N#C/C(=C\c1ccc(O)c(O)c1)C(=O)Nc1cccc2ncccc12 | 2.24 µM (active)
O=C(COc1ccccc1)NCc1nnc(SCC(=O)Nc2nccs2)n1-c1ccccc1 | inactive
CC(C)(C)OC(=O)C[C@H]1C/C=C\C[C@H](CC(=O)N(CCO)Cc2ccccc2)C(=O)NC[C@H](c2ccccc2)OC1=O | inactive
CC(C)(C)CC(C)(C)c1ccc(OCCOCC[N+](C)(C)Cc2ccccc2)cc1 | inactive
CCc1cc2c(=O)c(-n3cnc4ccccc43)coc2cc1O | inactive
O=C(CCS(=O)(=O)c1ccc(Br)s1)NC1CCCC1 | inactive
Cc1ccc(C(=O)Oc2coc(CSc3nnc(NC(=O)c4cccs4)s3)cc2=O)cc1 | 11.2 µM (active)
CC1CCCCN1CCNC(=O)CC1Oc2ccccc2NC1=O (centres undefined) | inactive
CC(C)C(=O)N=c1sc2cc(F)cc(F)c2n1C | inactive
CC(C)Oc1ccc(C(=O)Nc2ccc(N3CCCC3)cc2)cc1 | 10 µM (active)
Cc1ccc(/C(N)=N/OC(=O)Oc2ccccc2)cc1 | inactive
COc1ccc2[nH]c(=O)c(CN(Cc3ccco3)Cc3nnnn3Cc3ccccc3)cc2c1 | inactive
O=c1cc(CO)oc(CN2CCN(Cc3ccccc3)CC2)c1O | inactive
CC1=NN(C(=O)c2csc(C)c2C)C(O)(C(F)(F)F)C1 (centres undefined) | inactive
Cc1cccc(N2CCN(C(=O)CCc3nc4ccccc4[nH]3)CC2C)c1 (centres undefined) | inactive
Cc1c(N=C/C=C2\N(C)c3ccccc3C2(C)C)c(=O)n(-c2ccccc2)n1C | inactive
COc1ccc(/C=C(\NC(=O)c2ccc(OC)c(OC)c2)C(=O)N2CCN(C)CC2)cc1 | inactive
CN(C)c1ccc(C(CN)c2c[nH]c3ccccc23)cc1 (centres undefined) | inactive
CC1(C(=O)O)Sc2[nH]c(=O)sc2C2c3ccccc3OC(=O)C21 (centres undefined) | inactive
O=C(N/N=C/c1ccc(-c2ccc(S(=O)(=O)Nc3ncccn3)cc2)o1)c1cc2ccccc2cc1O | 4.47 µM (active)
CCN1C(=O)CSc2ccc(C(=O)NC3CCCCC3)cc21 | inactive
Cc1ccc(C2=NC(=O)/C(=C/c3cc(O)c(O)c(Br)c3)S2)cc1 | 1.58 µM (active)
CCC(C(=O)NCc1ccccc1OC)n1nc(C)n2c(cc3occc32)c1=O (centres undefined) | inactive
